Results from PubChem BioAssay (EPA / NIEHS).
Calls of active or inactive are those of the source. How the source made its calls: active means hit-call score of the fitted dose curve at least 0.9, where 1 is the maximum; inactive means score below 0.9.

Read-out: Bcl-2 (BAD) gene, BAD (gene 572)
Assay: LTEA_HepaRG_BAD: Life Technologies and Expression Analysis (LTEA) Assay for Bcl-2 (BAD) gene using HepaRG (AID 2283469)
Settings: mRNA level, 48 h; actives raise or lower the signal
Protocol: LTEA_HepaRG is a cell based, multiplexed-readout assay that uses HepaRG, a human liver cell line, with measurements taken at 48 hours after chemical dosing on a 96-well plate.LTEA_HepaRG_BAD is one of 102 assay component(s) measured in the LTEA HepaRG cell culture assay. It is a marker of Cell proliferation, survival, death.Data from the assay component LTEA_HepaRG_BAD was analyzed into 1 endpoint. This assay endpoint, LTEA_HepaRG_BAD, was analyzed with bidirectional fitting relative to DMSO as the negative control and baseline of activity. Using a type of inducible reporter, measures of mRNA induction for gain or loss-of-signal activity can be used to understand regulation of transcription factor activity. To generalize the intended target to other relatable targets, this assay endpoint is annotated to the cell cycle intended target family, where the subfamily is Cell proliferation, survival, death.
A total of 1060 chemcials from the ToxCast library were tested in eight-point concentration-response experiments. Cell culture and cytotoxicity assays were conducted at Thermo Fisher Scientific's Custom Services facility (Madison, WI). A single lot of human HepaRG cells (Thermo Fisher Scientific, Frederick, MD) was used for the cell culture experiments. 96-well format collagen type I coated plates of human HepaRG cells were prepared using established methods. Briefly, cryopreserved HepaRG cells were thawed, plated at a density of approximately 100,000 cells/well in HepaRG Thaw, Plate, and General Purpose media (HPRG770, Thermo Fisher Scientific), and incubated for 48 hours. 0.5% DMSO was selected as vehicle control to balance the requisite need of DMSO in HepaRG cultures to maintain differentiation (for example, baseline metabolism, proportions of hepatocytes vs. cholangiocytes), while enabling further hepatic receptor pathway activation (for example, PXR and CAR) in response to chemical exposure. 48 hours after plating, the culture medium was replaced with HepaRG Serum-Free Incudtion Media. Cells were exposed to each test chemical in duplicate and maintained in CO2 incubators for another 48 hours. Chemical plates were thawed to room temperature and 200x concentrations of treatment groups were prepared. 8-point conentration-reponse curves were made with the highest exposure at 100 uM, followed by half-log dilutions, all in 0.5% DMSO. Each test plate contained variouse controls, induction positive controls (1mM phenobarbital), cytotoxicity positive controls ([…] aflatoxin B1), vehicle controls (0.5% DMSO), and total lysis controls (0.5% DMSO). Cell morphology images were taken using an Essen IncuCyte FLR automated microscope, with six 96-well plates imaged in about 24 minutes. Images were captured and exported and JPEG files. Spent culture media was transfered to black-well plates for the LDH assay, and remaining media was sorted at -80 C for later use. Cells were treated with RLT buffer and frozen until shipped for gene expression analysis. Total RNA was isolated from the cell suspension in 75 uL of Buffer RLT (Qiagen, Germantown, MD 20874) by Quintiles/Expression Analysis (Durham, NC) using a custom isolation procedure. Total RNA from each plate well was transferred to a preamplification plate. Fluidigm's 96.96 Dynamic ArrayTM (Fluidigm, Amsterdam, the Netherlands) technology was used for gene expression analyses by quantitative reverse transcription polymerase chain reaction (qRT-PCR, performed by Quintiles/Expression Analysis, Durham, NC)89. Standard TaqManTM Assays (Applied Biosystems/ThermoFisher Scientific, Foster City, CA) were used to assess the expression of 93 genes selected based on their selectivity and sensitivity to important hepatic receptors known to be modulated by environmental chemicals; importance in human hepatocyte functionality; and hepatotoxicity. […]

Q: Which outcome does the source give for `Nc1ccc(-c2ccc(N)cc2)cc1` here?
A: Its outcome is “inactive”.

Q: `Oc1c(Cl)c(Cl)c(Cl)c(Cl)c1Cl` was tested. Which outcome did it give?
A: Its outcome is “inactive”.

Q: How did the outcome turn out when `N#Cc1ccc(N(CC(N)=O)CC(F)(F)F)cc1C(F)(F)F` was run?
A: The outcome was “inactive”.

Q: For `CCOC(=O)C(O)(c1ccc(Cl)cc1)c1ccc(Cl)cc1`, which outcome is on record?
A: The outcome was “inactive”.

Q: With `CCOP(=S)(OCC)SCSC(C)(C)C` as the compound, how does the outcome read?
A: The outcome was “inactive”.

Q: How did the outcome turn out when `Cc1ccc(O)c(C)c1` was run?
A: The outcome was “inactive”.

Q: With `CN(C)CCO` as the compound, how does the outcome read?
A: The outcome was “inactive”.

Q: How did the outcome turn out when `O=C(N[C@H]1CN2CCC1CC2)c1cc2ccoc2cn1` was run?
A: The outcome was “inactive”.

Q: With `O=C(NC(=O)c1c(F)cccc1F)Nc1cc(Cl)c(OC(F)(F)C(F)F)c(Cl)c1` as the compound, how does the outcome read?
A: Its outcome is “inactive”.

Q: `CC(C)(c1ccccc1)c1ccc(O)cc1` was tested. Which outcome did it give?
A: The outcome was “inactive”.

Q: With `Clc1ccc(Cl)cc1` as the compound, how does the outcome read?
A: Its outcome is “inactive”.

Q: For `C=CC(=O)NCNC(=O)C=C`, which outcome is on record?
A: The outcome was “inactive”.

Q: For `Oc1ccc(Cl)cc1Cl`, which outcome is on record?
A: Its outcome is “inactive”.

Q: Which outcome does the source give for `CCCCCCOC(=O)c1ccccc1C(=O)OCCCCCC` here?
A: The outcome was “inactive”.

Q: `NS(=O)(=O)C(F)(F)C(F)(F)C(F)(F)C(F)(F)C(F)(F)C(F)(F)C(F)(F)C(F)(F)F` was tested. Which AC50 did it give?
A: The AC50 was 17.6 µM (active).

Q: With `Clc1ccc(C(c2ccccc2Cl)C(Cl)(Cl)Cl)cc1` (stereo not given) as the compound, how does the outcome read?
A: Its outcome is “inactive”.

Q: For `CCCCCCCCOC(=O)c1ccccc1C(=O)OCCCCCCCC`, which outcome is on record?
A: Its outcome is “inactive”.

Q: Which outcome does the source give for `CCC(C)c1cc([N+](=O)[O-])cc([N+](=O)[O-])c1O` (stereo not given) here?
A: Its outcome is “inactive”.

Q: Which outcome does the source give for `O=C(O)C(F)(F)C(F)(F)C(F)(F)C(F)(F)C(F)(F)C(F)(F)C(F)(F)C(F)(F)F` here?
A: Its outcome is “inactive”.

Q: For `CCCCCCCCCc1ccc(O)cc1`, which outcome is on record?
A: Its outcome is “inactive”.

Q: For `O=S(=O)(O)C(F)(F)C(F)(F)C(F)(F)C(F)(F)C(F)(F)C(F)(F)F`, which outcome is on record?
A: The outcome was “inactive”.

Q: `ClC1=C(Cl)[C@]2(Cl)[C@@H]3[C@@H]4C[C@@H]([C@H]5O[C@@H]45)[C@@H]3[C@@]1(Cl)C2(Cl)Cl` was tested. Which outcome did it give?
A: The outcome was “inactive”.

Q: How did the outcome turn out when `COS(=O)(=O)OC` was run?
A: Its outcome is “inactive”.

Q: How did the outcome turn out when `Cc1cccc(C)c1N` was run?
A: The outcome was “inactive”.

Q: For `c1ccc(-c2ccccc2)cc1`, which outcome is on record?
A: The outcome was “inactive”.

Q: `Cc1ccccc1CO[C@@H]1C[C@@]2(C(C)C)CC[C@]1(C)O2` was tested. Which outcome did it give?
A: The outcome was “inactive”.

Q: For `CO/C=C(/C(=O)OC)c1ccccc1COc1cccc(C(F)(F)F)n1`, which outcome is on record?
A: The outcome was “inactive”.

Q: With `CC(C)(O)C(=O)Nc1ccc([N+](=O)[O-])c(C(F)(F)F)c1` as the compound, how does the AC50 read?
A: Its AC50 is 0.0265 µM (active).

Q: `CC(c1ccc(O)cc1)(c1ccc(O)cc1)c1ccc(O)cc1` was tested. Which outcome did it give?
A: The outcome was “inactive”.

Q: For `O=NN(c1ccccc1)c1ccccc1`, which outcome is on record?
A: The outcome was “inactive”.

Q: With `CC1=C2C[C@H]3[C@@H](CC=C4C[C@@H](O)CC[C@@]43C)[C@@H]2CC[C@]12O[C@@H]1C[C@H](C)CN[C@H]1[C@H]2C` as the compound, how does the outcome read?
A: The outcome was “inactive”.

Q: How did the outcome turn out when `O=S(=O)(O)C(F)(F)C(F)(F)C(F)(F)C(F)(F)F` was run?
A: Its outcome is “inactive”.

Q: Which outcome does the source give for `CCSC(=O)N(CC)C1CCCCC1` here?
A: Its outcome is “inactive”.

Q: Which outcome does the source give for `CCOCCOC(C)=O` here?
A: Its outcome is “inactive”.

Q: How did the outcome turn out when `Cc1cc(-c2ccc(N)c(C)c2)ccc1N` was run?
A: Its outcome is “inactive”.

Q: With `CCC(=O)O[C@H]1CC[C@H]2[C@@H]3CCC4=CC(=O)CC[C@]4(C)[C@H]3CC[C@]12C` as the compound, how does the outcome read?
A: The outcome was “inactive”.

Q: Which outcome does the source give for `CCCN(CCC)N=O` here?
A: Its outcome is “inactive”.

Q: Which outcome does the source give for `CN(C)c1nc(=O)n(C2CCCCC2)c(=O)n1C` here?
A: The outcome was “inactive”.

Q: `Oc1ccc(C(c2ccc(O)cc2)(C(F)(F)F)C(F)(F)F)cc1` was tested. Which outcome did it give?
A: The outcome was “inactive”.

Q: For `Cc1ccccc1O`, which outcome is on record?
A: Its outcome is “inactive”.
